Screening data: PubChem BioAssay, several laboratories
E coli growth-1: E. coli growth inhibition, primary screen, OD600. Escherichia coli growth, 23 h; hits give low values. OD600 absorbance (no concentration beside the values). 0.21% of 330,000 active. AID 1053175, 2014;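 active = OD600 absorbance below the run mean of sample wells minus 3.6 SD, in any replicate, cut at about 0.56 in these data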
AddAB inh: growth inhibition of E. coli expressing H. pylori AddAB, primary screen, AddAB inhibitor project, absorbance. inhibition, % at 11.9 µM. 0.29% of 330,000 active; in the data active = inhibition above about 12%;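 also: 0% = vehicle wells of infected cells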
phage Ecoli inh: growth loss of phage-infected E. coli, primary screen, RecBCD inhibitor project, absorbance, with phage, HTS | inhibition, % at 11.9 µM | 0.26% of 360,000 active; in the data active = inhibition above about 11%
E coli growth-2: E. coli V3065 growth inhibition, primary screen, counter-screen for AddAB inhibitor project, absorbance, OD600; inhibition, % at 11.9 µM; 18 h; 0.27% of 330,000 active;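 active = inhibition above the campaign's mean inhibition across all tested compounds plus 3 SD, cut at about 9.9% in these data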;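 also: uninfected addAB+ strain grown without phage in ampicillin broth; 0% = DMSO wells and 100% = ciprofloxacin 0.95 µg/ml wells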
Tat transport: E. coli Tat export inhibitors, primary screen, MC4100, TorA-mCherry reporter, fluorescence, single point; inhibition, % at 10 µM; 0.036% of 340,000 active; AID 488895, 2010;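 active = mean replicate inhibition at least 50% and at least half of replicates individually reaching 50%; inconclusive = only one of the two criteria met; inactive = neither criterion met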;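 also: exported cargo escapes ClpAP degradation while cytoplasmic cargo is degraded and loses fluorescence; 0% = median of neutral control wells and 100% = median of NaSCN control wells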
An asterisk follows results filed as active; ? = inconclusive; . = no result shown. Hits are enriched below; roughly 0.5% of the tested compounds scored in any of these assays.

SMILES | E coli growth-1 | AddAB inh | phage Ecoli inh | E coli growth-2 | Tat transport
Cc1nnc(NC(=O)CSc2ccc(-c3cccnc3)nn2)s1 | 0.656 | 0.9 | 4.1 | 0.9 | -3.5
O=C(CSc1ccc(-c2ccccn2)nn1)c1ccc(F)cc1 | 0.699 | 8.3 | 3.6 | 11.4* | 0.3
NC(=S)N/N=C/c1c(O)ccc2ccccc12 | . | 2.2 | 1.0 | 1.7 | -4.2
CCC[C@@H](CN1CCC[C@H]1CN1C(N)=NC[C@H]1CC(C)C)N1C[C@@H](Cc2ccccc2)N(CCCC2CCCC2)C1=N | 0.268* | 4.2 | 1.0 | 2.7 | 11.6
CC1CCN(C(=O)c2ccc(S(=O)(=O)N3CCCC3)cc2)CC1 | 0.677 | 3.7 | 3.3 | -0.7 | 54.5*
CCOC(=O)CC1c2ccccc2S(=O)(=O)N1c1ccccc1 (stereo not drawn) | 0.674 | . | . | . | .
CN(C)c1ccc(/C=C/c2ccc3c4ccccc4ccc3[n+]2-c2ccccc2)cc1 | 0.241* | . | 17.5* | . | -335.3
OC(CNCC(c1ccc(Cl)cc1Cl)c1c[nH]c2ccccc12)c1ccccc1 (stereo not drawn) | 0.449* | -0.9 | 3.8 | -2.7 | -15.0
CCCc1ccc(S(=O)(=O)NN=C(C)c2ccc3c(c2)OCO3)cc1 | 0.71 | . | . | . | .
CCN1C(=NCC(C)C)NC(CCc2ccccc2)C(C(=O)NCC(C)C)C1C (stereo not drawn) | 0.669 | . | . | . | .
O=C(Nc1ccncc1)Nc1ccc(Cl)cc1 | 0.517* | -0.6 | 7.4 | 0.5 | 9.3
CC(=NNC(=S)NCc1ccccc1)C1CCCCC1 | 0.694 | . | . | . | .
O=[N+]([O-])c1ccc(C=NNC(=S)Nc2ccccc2F)o1 | 0.674 | . | . | . | .
COc1ccc2c3c(cccc13)C(=O)N(O)C2=O | 0.377* | 0.3 | 3.7 | -0.5 | -14.7
CCCOc1ccc(C=c2sc3nc(-c4ccco4)nn3c2=O)cc1OCC | 0.748 | . | . | . | .
Cc1ccc(N2CC(C(=O)NN=Cc3sccc3C)CC2=O)cc1 (stereo not drawn) | 0.673 | . | . | . | .
CCCCCCCCCCCCCCCC[n+]1ccc(C(N)=O)cc1 | 0.316* | -0.7 | 4.7 | -3.0 | 51.5*
CC(CCc1ccccc1)NC(=O)C(Cc1ccccc1)NC(N)=O (stereo not drawn) | 0.534* | 2.4 | 3.8 | 1.4 | -2.6
Oc1cccc(C=NNC(=S)Nc2cccnc2)c1O | 0.654 | . | . | . | .
CCC(C(=O)C(C)C(O)C(C)CCc1ccc(C)c(O)c1C(=O)O)C1O[C@](CC)(C2CC[C@](O)(CC)C(C)O2)CC1C (stereo partly drawn) | 0.697 | . | . | . | .
CCCCCCCCCCCCCCCC[n+]1ccccc1 | 0.0565* | . | 1.5 | . | 48.2
Cc1ccc(Nc2c(-c3ccccn3)nc3cccc(C)n23)cc1 | 0.278* | 0.3 | 5.7 | 3.4 | -31.2
CCCC(=O)Nc1ccc(C(=O)NN=Cc2ccc([N+](=O)[O-])o2)cc1 | 0.62 | . | . | . | .
COC(=O)NN=CC1=CCC2CC1C2(C)C (stereo not drawn) | 0.682 | . | . | . | .
O=[N+]([O-])c1cccc2nc3ccccc3c(NCCCn3ccnc3[N+](=O)[O-])c12 | . | . | 16.1* | . | 1.6
SMILES | E coli growth-1 | AddAB inh | phage Ecoli inh | E coli growth-2 | Tat transport
O=[N+]([O-])c1cc2c(cc1C=NNS(=O)(=O)c1ccc(Br)cc1)OCO2 | 0.655 | . | . | . | .
CCn1cc(C(=O)O)c(=O)c2cnc(N3CCN(C(=S)NC(=O)c4ccc(OC)cc4)CC3)nc21 | 0.429* | 7.0 | 0.6 | 5.7 | 1.4
Cc1ccc(CCNC(=O)c2cc(S(=O)(=O)N3CCOCC3)cn2C)cc1 | 0.709 | -0.2 | 0.8 | 1.5 | -5.9
CCOc1ccc(N(CC(=O)Nc2ccc(F)c(F)c2)S(=O)(=O)c2c(C)noc2C)cc1 | 0.671 | 5.4 | 3.0 | 1.3 | 1.0
C=CCOC(=O)c1cn(CC)c2nc(C)ccc2c1=O | 0.515* | 1.4 | 1.6 | -0.8 | -8.7
O=C(Cc1csc(N2CCOCC2)n1)NN=Cc1ccc(O)c(O)c1O | 0.73 | . | . | . | .
CC[C@@H](C)[C@@H]1CN([C@@H](CN2CCC[C@H]2CN2C(N)=NC[C@H]2CC(C)C)C(C)C)C(=N)N1CCc1ccc(Cl)c(Cl)c1 | 0.127* | 8.1 | 4.6 | 5.9 | 31.1
Oc1c(CN2CCN(c3ccccc3)CC2)cc(Br)c2cccnc12 | 0.465* | 9.0 | 5.3 | 4.0 | 5.4
O=C(c1cc(O)c(O)c([N+](=O)[O-])c1)c1ccccc1F | 0.699 | -1.4 | 3.0 | -0.9 | 56.7*
CCOC(=O)N1CCN(C(=O)c2cn(CC)c3cc(N4CCN(C)CC4)c(F)cc3c2=O)CC1 | . | 100.5* | . | 99.5* | .
COc1cccc(C=NNc2ccc([N+](=O)[O-])cn2)c1O | 0.411* | . | . | . | .
CCCON=C1C(=O)N(c2ccccc2)c2ccccc21 | 0.653 | . | . | . | .
C=CCNc1ncnc2c1[nH]c1ccc(Cl)cc12 | 0.474* | 6.9 | 9.0 | 5.7 | -10.7
Cc1onc(-c2ccccc2)c1C(=O)OCC(=O)Nc1ccccc1 | 0.691 | . | 2.9 | . | 2.2
CC(/C=C/c1ccccc1)=NNC(=O)Cn1cncn1 | 0.674 | . | . | . | .
Nc1ncncc1-c1ccc([N+](=O)[O-])cc1 | 0.362* | 3.9 | 1.0 | 2.3 | 21.6
O=[N+]([O-])c1ccc(-[n+]2ccc3ccccc3c2)c([N+](=O)[O-])c1 | 0.446* | 5.0 | 3.5 | 1.9 | -0.6
CC[n+]1c(/C=C2\Sc3ccccc3N2C)ccc2cccc(C)c21 | 0.335* | . | 1.8 | . | 11.3
CC1NC(=O)C(CCC(=O)O)NC(=O)c2cc([N+](=O)[O-])cc(F)c2NCCCC(C(N)=O)NC1=O (stereo not drawn) | 0.6 | . | . | . | .
CCc1ncc(C)[nH]1 | . | -0.4 | 2.2 | -0.7 | .
CCSc1nnc(NC(=O)c2ccccn2)s1 | 0.665 | 9.3 | 0.3 | 10.8* | 19.5
CC(C)C(CCNC1CCN(C)CC1)c1ccc(Cl)cc1 (stereo not drawn) | 0.632 | 1.7 | 2.9 | -1.7 | -21.1
COC(=O)CC1C(C(=O)OC)ON2OC(C(=O)OC)C(C(=O)OC)C12 (stereo not drawn) | 0.692 | 0.2 | 4.4 | -1.6 | 0.8
CC(=NNc1ccc([N+](=O)[O-])cc1)c1cccc(N)c1 | 0.642 | . | . | . | .
Oc1cc(Cl)cc(Cl)c1Cl | 0.266* | 1.4 | -2.4 | -1.9 | -1.3
CN(C)CCOc1ccc(-c2c(-c3ccsc3)sc3ccccc23)cc1 | . | -1.2 | 2.3 | -1.6 | 9.1
S=C(NCc1ccco1)Nc1ccc(Cl)c(Cl)c1 | 0.47* | 8.9 | 8.7 | 8.3 | -2.5
N#Cc1cccc(NC(=O)Nc2cccs2)c1 | 0.542* | 6.1 | 5.1 | 5.4 | 1.8
